Screening data (PubChem BioAssay)
JMJD2A Tudor: qHTS Assay for Inhibitors of JMJD2A-Tudor Domain; Lysine-specific demethylase 4A (Homo sapiens), O75164; AlphaScreen JMJD2A-Tudor / H3K4me3 peptide binding; Potency, µM (top dose mostly 114 µM), inactives show at the top dose activity change, negative = inhibition, usual class: inhibitors; 390,000 compounds, 4.4% hits; AID 504339, 2011; note: % is set by controls: 0 for no effect and ±100 for the full control effect; nearly all actives have a fitted effect of over 50% in size
G9a block: qHTS Assay for Inhibitors of Histone Lysine Methyltransferase G9a; 350,000 compounds, 8.8% hits; Potency, µM (highest dose often 102 µM), inactives show at the highest dose activity, negative = inhibition, usual class: inhibitors; G9a H3K9 monomethylation, AlphaScreen, 2 h; note: % is set by controls: 0 for no effect and ±100 for the full control effect; nearly all actives have a fitted effect of over 75% in size
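Quantitative HTS format: methyltransferase activity on a biotin-tagged H3K9 peptide is measured by AlphaScreen, using a rabbit anti-monomethyl-H3K9 antibody with streptavidin donor and anti-IgG acceptor beads. Final levels are 20 nM enzyme, 500 nM peptide, 20 uM SAM; 2 h RT.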
HP1b binding inh: HTS for Inhibitors of HP1-beta Chromodomain Interactions with Methylated Histone Tails. AlphaScreen HP1-beta / biotin-H3K9me3 peptide binding. Potency, µM (top dose mostly 114 µM), inactives show at the top dose activity change, negative = inhibition, most hits filed as inhibitors. 390,000 compounds, 0.56% hits. AID 540317, 2011; note: nearly all actives have a fitted effect of over 70% in size
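HP1-beta protein (50 nM final) preincubated 30 min at room temperature with biotinylated H3(1-18)K9me3 peptide (50 nM) in PBS pH 7.4, 0.01% Tween-20, then compound added for 30 min. AlphaScreen streptavidin donor/nickel chelate acceptor beads (10 ug/mL final), 30 min dark, luminescence read.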
BAZ2B inh: qHTS Assay for Inhibitors of BAZ2B; Bromodomain adjacent to zinc finger domain protein 2B (Homo sapiens), Q9UIF8; AlphaScreen BAZ2B-H3K14Ac peptide displacement; Potency, µM (highest dose often 114 µM), without a hit: at the top dose activity change, negative = inhibition, most hits filed as inhibitors; 360,000 compounds, 4.4% hits; AID 504333, 2011; note: % is set by controls: 0 for no effect and ±100 for the full control effect; nearly all actives have a fitted effect of over 60% in size
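Multi-concentration screen (max 110 uM) measuring displacement of acetylated histone H3 peptide from BAZ2B by AlphaScreen, using 50 nM protein, 50 nM peptide and 10 ug/mL streptavidin donor plus Ni-chelate acceptor beads.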
TDP1 block: qHTS Assay for Inhibitors of Tyrosyl-DNA Phosphodiesterase (TDP1) | Tyrosyl-DNA phosphodiesterase 1 (Homo sapiens), Q9NUW8 | recombinant TDP1, AlphaScreen DNA substrate cleavage | Potency, µM (top dose mostly 130 µM), for inactives: top-dose activity change, negative = inhibition, hits mostly inhibitors | 350,000 compounds, 0.28% hits; note: % is set by controls: 0 for no effect and ±100 for the full control effect; nearly all actives have a fitted effect of over 40% in size
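Tdp1 1 nM final; 15 min RT w/ cpd; substrate 15 nM, 5 min; beads 10 ug/ml, 10 min; AlphaScreen read. Neg ctrl: no enzyme.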
Sfp PPTase inh: qHTS Assay for Inhibitors of Bacillus subtilis Sfp phosphopantetheinyl transferase (PPTase); Potency, µM, without a hit: largest response in the series, negative = inhibition, actives largely listed as inhibitors; 4'-phosphopantetheinyl transferase ffp (Bacillus subtilis), Q9F4F7; Biochemical Sfp PPTase activity, qHTS; 310,000 compounds, 3.5% hits;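 note: the enzyme is Sfp with the accession as filed and its product quenches rhodamine fluorescence; 0% = enzyme reaction without inhibitor and -100% = no enzyme wells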
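Compounds were incubated with enzyme (final 15 nM) for 15 min at room temperature before substrate addition started the reaction. Fluorescence at 525 nm excitation, 598 nm emission was recorded immediately and after 30 minutes.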
The depositor's hits bear a star; ? = inconclusive; . = no result given; [ ] = remark or other dose. Most compounds without a hit are left out; they make up all but 12% or so of the library. Calls come from the whole dose curve; as a rule, active = well fitted curve in the direction sought with a large enough effect; inconclusive = small, poorly fitted or top-dose-only effect, or another doubt; inactive = no such curve, though single readings can be large; an effect the other way counts as inactive or inconclusive. Potency is the fitted concentration of half-maximal effect.

SMILES	JMJD2A Tudor	G9a block	HP1b binding inh	BAZ2B inh	TDP1 block	Sfp PPTase inh
CCOc1ccc(S(=O)(=O)Nc2cccc(-c3ccc(N4CCC(C)CC4)nn3)c2)cc1	-28%	25µM*	-11%[57 µM]	-10%	1%	.
Cn1c(-c2sccc2OCc2ccccc2)n[nH]c1=S	3.2µM*	2.8µM*	?	56µM*	-2%	13%
CCOC(=O)CNC(=O)Cc1ccc(Cl)cc1	0%	.	24%	0%	5%	3%
CC(=O)c1ccc(S(=O)(=O)N2CCn3cccc3C2c2ccc(C)cc2)cc1 (configuration not stated)	-22%	-41%[59 µM]	0%	?	0%	.
Nc1c(C(=O)c2ccccc2)sc(Nc2ccc(Cl)c(Cl)c2)c1C(=O)Nc1ccccc1	45µM*	13µM*	?	25µM*	9%	.
O=C1NC(=Nc2ccccc2Cl)S/C1=C\c1cc([N+](=O)[O-])ccc1O	?	35µM*	16%	?	.	?
Cc1ccc(N2C(=O)[C@@H]3[C@H](C2=O)[C@H]2C=CC=NN2[C@@H]3C(=O)Nc2ccc(Cl)cc2)cc1	-8%[57.1 µM]	3.2µM*	2%	50µM*	10%	40µM*
COc1cc(Nc2cc(C)nc3ncnn23)cc(OC)c1OC	-7%	45µM*	68%	8%	4%	4%
Cc1ccc(C(C)C)c(OCC(=O)Nc2ccc3c(c2)nc(CCNC(=O)c2ccco2)n3C)c1	-30%	?	29%	-2%	1%	.
COc1ccc(NC(=O)c2c(NCc3cccs3)sc3c2CCCC3)cc1	?	14µM*	-4%	-36%	3%	.
O=C(O)c1ccccc1NS(=O)(=O)c1ccc(N/N=C/c2ccc(O)c(O)c2)c([N+](=O)[O-])c1	28µM*	.	14µM*	.	.	.
CC(C)Nc1cc(N2CCN(C3CCCCC3)CC2)c2noc3c2c1C(=O)c1ccccc1-3	22µM*	?	?	13µM*	9%	.
CCN=c1scc(-c2ccccc2)n1/N=C/c1ccccn1	28µM*	?	?	14µM*	8%	-22%
CCOC(=O)c1sc2nc(N3CCOCC3)c3c(c2c1N)CCC3	9%	6%	11%	7%	6%	?
Cc1ccc(-n2c(-c3ccc(Cl)cc3Cl)n[nH]c2=S)cc1	-42%	.	1%	0%	.	-5%
N#C/C(=C/c1cccn1-c1cccc(C(=O)O)c1)c1ccc(Cl)cc1	8.9µM*	?	?	45µM*	.	9%
CC(=O)Nc1cccc(C(=O)/C=C/c2ccc(/C=C/C(=O)c3cccc(NC(C)=O)c3)cc2)c1	.	1%[59 µM]	.	1%	3%	3%
Cc1ccc(-n2c(=O)c3c4c(sc3n(Cc3cc(=O)n5cc(Cl)ccc5n3)c2=O)CCC4)cc1C	-20%	6%[59 µM]	1%	2%	3%	.
Cc1cccc(Cn2cc(C(=O)Nc3ccc(F)c(C(F)(F)F)c3)ccc2=O)c1	-7%	7%[59 µM]	36%[57 µM]	4%	0%	.
COc1ccc(NS(=O)(=O)c2cc(NC(=O)CC3CCCC3)ccc2N2CCOCC2)cc1	-4%	?	-10%	.	0%	25µM*
O=C(c1ccccc1O)N(Cc1ccco1)Cc1cccs1	?	.	.	.	0%	.
CCN(c1ccccc1C)S(=O)(=O)c1ccc(N2CCCCS2(=O)=O)cc1	-15%	34%[59 µM]	31%	-10%	-4%	.
CCOC(=O)c1ccc(NC(=O)Cc2noc3ccc(C)cc23)cc1	-6%	13µM*	51%	-1%	5%	.
CSc1ccc(CNC(=O)CCc2c(C)nn(-c3ccc(N4CCCC4)nn3)c2C)cc1	-27%	6%[59 µM]	-12%	56µM*	5%	.
CC(C)c1ccc(S(=O)(=O)c2cn(Cc3ccc(F)cc3)c3cc4c(cc3c2=O)OCO4)cc1	.	-10%[59 µM]	.	7%	-1%	7%
SMILES	JMJD2A Tudor	G9a block	HP1b binding inh	BAZ2B inh	TDP1 block	Sfp PPTase inh
Cc1ccc(Cl)cc1N1CCN(C(=O)C2CCN(S(=O)(=O)c3cn(C)cn3)CC2)CC1	-15%	20%[59 µM]	6%	-12%	-1%	.
Cc1ccc(/C=C/C(=O)c2ccccc(=O)c2O)c(C)c1	?	50µM*	-39%	50µM*	9%	?
O=[N+]([O-])c1ccccc1OCCNCc1ccccc1	45µM*	7.9µM*	?	?	.	-20%
COc1ccc2sc(-c3ccc(N(C)C)cc3)c(C#CC(C)(C)O)c2c1	15%	6%[0.501 µM]	77%	22%	0%	.
N#Cc1ccccc1Cn1c(=O)n(-c2ccccc2)c(=O)c2c3c(sc21)CCC3	-4%	-2%[59 µM]	24%	-2%	0%	.
CCN(Cc1nc(-c2cccc(C)c2)no1)S(=O)(=O)c1ccc(C)cc1	53%	59%[59 µM]	98%	60%	-12%	.
COC(=O)C1=C(C(=O)OC)[C@@H]2N(C)c3ccccc3[C@@]23C[C@@H](C(=O)OC)N(S(=O)(=O)c2ccc([N+](=O)[O-])cc2)C3=N1	.	.	.	.	17%[12.3 µM]	-12%
NS(=O)(=O)c1cccc(NC(=O)COC(=O)Cc2ccc(S(=O)(=O)N3CCOCC3)s2)c1	-23%	.	3%	.	.	.
COc1ccc(NS(=O)(=O)c2cc(NC(=O)c3cc(F)c(F)c(F)c3F)ccc2N2CCCC2)cc1	-18%	.	54%	-18%	-2%	-1%
O=C(CCl)Nc1ncc(S(=O)(=O)c2ccc([N+](=O)[O-])cc2)s1	-10%	.	14%	.	4%	.
O=C(/C=C/c1ccccc1)c1ccccn1	12%	?	14%	-37%	-14%	28µM*
O=C1NC(=O)C2(CCCC2C(=O)O)N1 (configuration not stated)	-6%	.	30%	.	.	.
CN(C)/C=C/C(=O)c1ccc(-c2ccc(Cl)cc2Cl)o1	-22%[57.1 µM]	45µM*	-21%	?	-4%	-22%
